# Marburg entry inh: inhibitors of Marburg virus binding or cell entry; Marburg virus pseudotyped entry inhibition, cell reporter; Potency, µM (top dose mostly 37.8 µM), inactives show at the top dose activity change, negative = inhibition, usual class: inhibitors; actives 1.8% (n = 300,000); AID 540276; calls by dose curve; tested in HEK293 cells; note: potency is the fitted concentration of half-maximal effect
# HCV inhibitor: blocks hepatitis C virus | Huh7.5.1 HCVcc-Cre infection, luciferase reporter, 44 h | Potency, µM (doses to about 41.8 µM), inactives show at the highest dose activity change, negative = inhibition, usual class: inhibitors | actives 3.4% (n = 340,000); active = well fitted inhibition curve with a large enough effect; inconclusive = small, poorly fitted or top-dose-only effect, or another doubt; inactive = no such curve, though single readings can be large or run the other way; note: potency is the fitted concentration of half-maximal effect
#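 Seed cells (1,000/well) for 4 h; treat with compound and infect with HCVcc-Cre, moi about 0.5. Incubate 44 h, then detect luciferase activity.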
# FMDV inh: antivirals against foot and mouth disease virus | FMDV antiviral cell-based qHTS | Potency, µM (series often up to 57.9 µM), without a hit: at the top dose activity change, negative = inhibition, hits mostly inhibitors | actives 1.2% (n = 410,000) | AID 1159524; calls by dose curve; tested in HEK293T cells; note: read-out not given here; potency is the fitted concentration of half-maximal effect; nearly all actives have a fitted effect of over 45% in size
# HCMV inh: blocks human cytomegalovirus replication; HFF cells, HCMV-luciferase reporter, 72 h; active compounds read low; activity change, negative = inhibition, % at 57.5 µM; actives 4.5% (n = 410,000); in the data active = activity change below about -60%; inconclusive = no clear call, values can overlap the other calls; inactive = above about -39%
#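 HFF cells seeded 16 h at 37C, treated with compounds, infected with luciferase-reporter HCMV at MOI 1 PFU/cell; luciferase read at 72 h post infection, normalized to buffer-only and Salinomycin controls.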
# LASV entry inh: Lassa virus entry inhibition; Potency, µM (highest dose often 37.9 µM), for inactives: at the top dose activity change, negative = inhibition, actives largely listed as inhibitors; actives 1.2% (n = 300,000); Lassa virus pseudotype entry inhibition, cell reporter; calls by dose curve; tested in HEK293 cells; note: potency is the fitted concentration of half-maximal effect; nearly all actives have a fitted effect of over 50% in size
# * hit, by the source's call; ? = inconclusive; . = not tested or not shown; ! = repeats disagree; [ ] = remark or other dose. Sampled rows, rich in hits. Any-hit rate of the full collection: about 7.9%. % is set by controls: 0 for no effect and ±100 for the full control effect.
SMILES,Marburg entry inh,HCV inhibitor,FMDV inh,HCMV inh,LASV entry inh
CN(CCCN1c2ccccc2CCc2ccccc21)CC(=O)c1ccc(Cl)cc1,.,.,4%,.,.
CCOc1ccccc1NC(=O)C(=O)N/N=C/c1cc(Br)ccc1O,2.5µM*,6.3µM*,-21%,-101*,1.6µM*
Cc1ccc2nc(SCC(=O)N3CCC4(CC3)CC4C(=O)Nc3ccc(F)c(F)c3)[nH]c2c1 (centres undefined),.,.,-4%,.,.
O=C(Nc1ccncc1)c1ccc(-c2ccccc2)cc1,.,10µM*,-17%,-77*,.
COc1cc(/C=C2\CC/C(=C\c3cc(OC)c(OC)c(OC)c3)C2=O)cc(OC)c1OC,?,13µM*,?,-6,-22%
COc1cc(-c2nc(SCC(=O)Nc3ccc(C)cc3)c(-c3ccc(F)cc3)[nH]2)cc(OC)c1OC,?,.,-26%,-61*,?
O=C(NC1CC1)c1cccc(NC(=O)C2CC2)c1,.,5%,-19%,-81*,.
CC(C)CC(=NNC(=O)c1ccncc1)c1cc(Cl)ccc1O,?,2.5µM*,?,-97*,3.2µM*
COC(=O)c1c(-c2ccc(C)cc2)csc1NC(=O)c1c(-c2ccccc2)noc1C,7%,7%,.,-71*,.
COc1ccc(-c2coc3c(C(=O)NCCc4ccccc4)cccc23)c(C)c1,.,.,-22%,-27,.
Nc1ccc2nc(-c3ccc(O)cc3)sc2c1,.,.,?,62,?
Cc1ccc(CNCc2c(C(=O)O)n(Cc3ccccc3C)c3cc(C)ccc23)cc1,.,.,?,25,9%[46.1 µM]
Cc1ccc2cc(C#N)c(N3CCN(C(=O)c4cccs4)CC3)nc2c1,?,?,32µM*,25,?
COC(=O)/C=c1\s/c(=C(/C#N)C(=O)NCc2ccco2)n(-c2ccccc2)c1=O,-4%,.,.,.,.
CC(=O)/C(C#N)=C1\NC(=O)C(Cc2ccccc2Cl)S1 (centres undefined),?,0%,51%,-95*,2.3µM*
CN1CCN(Cc2cc(COCc3ccccc3)c3cccnc3c2O)CC1,6.3µM*,3.2µM*,-19%,?,?
Cc1ccc2nc(-c3ccc(NC(=O)CCS(=O)(=O)c4ccccc4)cc3)sc2c1,?,?,?,-71*,1.8µM*
COC(=O)C1=C(C)NC(=O)/C1=C\c1cc(C)n(-c2c(C)cccc2C)c1C,12µM*,?,.,-62*,?
CCOc1ccc(/C=C/C(=O)c2ccc(-c3ccccc3)cc2)cc1,?,29%,-8%,-61*,13%
CCOc1ccccc1C(=O)NCC(=O)OCc1csc(CC(=O)Nc2ccc(C)cc2)n1,15%,-2%,16%,2,20%
COc1ccc(-c2sc3ccccc3c2C#Cc2cncn2C)cc1,.,3.5µM*,-13%,-28,.
CCc1ccccc1N(C)C(=O)c1cc2c(Cl)nc3ccc(C)cc3c2s1,-3%[46.1 µM],.,?,-10,24%[46.1 µM]
COc1cc(OC)c(NC2=CC(=O)C(=O)c3ccccc32)cc1Cl,.,5µM*,?,-82*,.
CCCOc1ccc(-c2nonc2NC(=O)c2oc3ccc(Cl)cc3c2C)cc1OCCC,18%[46.1 µM],.,-24%,10,12%[46.1 µM]
COc1cccc(-n2cc(C(=O)OCc3ccc(F)c(F)c3)c3ccccc3c2=O)c1,.,.,0%,8,17%[46.1 µM]
SMILES,Marburg entry inh,HCV inhibitor,FMDV inh,HCMV inh,LASV entry inh
CCN1C(=O)c2ccccc2Sc2ccc(NC(=O)Nc3ccc(Br)c(C)c3)cc21,.,.,?,-102*,?
COc1cc(OC)cc(-c2cc3c(Nc4cccc(O)c4)nccc3[nH]2)c1,.,.,.,25,.
C=CC(COCc1ccccc1)N(C(=O)OC(C)(C)C)S(=O)(=O)c1ccccc1Br (centres undefined),.,-25%,?,-21,.
CCc1ccc(NC(=O)CSc2nc3nccnc3c(=O)n2CCc2c[nH]c3ccccc23)cc1,.,.,-10%,53,?
COc1cccc(-n2c(SCC(N)=O)nc3c(oc4ccccc43)c2=O)c1,-24%[46.1 µM],.,-2%,-10,.
O=C(N[C@@H]1c2ccccc2C2(CCN(Cc3c(O)ccc4ccccc34)CC2)[C@H]1O)c1ccccc1,.,.,13%,.,.
CCOC(=O)c1c(-c2ccccc2)[nH]c2ccc(C)cc12,.,.,.,-16,.
COc1ccc(-c2c(C)nn3c(C(F)(F)F)cc(C)nc23)cc1OC,.,.,-32%,72,-21%[46.1 µM]
O=C(c1cnn2c1NC(c1ccc(Br)cc1)CC2C(F)(F)F)N1CCN(C23CC4CC(CC(C4)C2)C3)CC1 (centres undefined),16µM*,-6%,?,109,2%
COc1ccccc1OCCCOc1ccc([N+](=O)[O-])cc1Cl,?,22µM*,-5%,-15,19%
Cn1c(CCC(=O)Nc2ccc(F)cc2)nc2cc(S(=O)(=O)N3CCOCC3)ccc21,-8%[46.1 µM],-3%,-6%,-3,2%
COc1ccc(Cn2ccc3nc(C)c(C(=O)Nc4ccc(OC)cc4)cc3c2=O)cc1,.,.,-22%,-11,?
CS(=O)(=O)c1cccc(-c2nnc(NC(=O)c3ccc(S(=O)(=O)N4CCCC4)cc3)o2)c1,3%,22%,-8%,-24,-8%
COCCNC(=O)c1ccc2c(c1)CCN2S(C)(=O)=O,-8%[46.1 µM],14%,-5%,-62*,4%[46.1 µM]
Cc1ccc(NC(=O)c2cc3ccccc3o2)cc1S(=O)(=O)N(C)C,16%,11µM*,-36%,12,?
Cc1ccc(NC(=O)Cn2ncn3c(cc4ccccc43)c2=O)cc1F,?,-9%,-13%,0,-14%[46.1 µM]
O=C(COc1ccc(Cl)cc1)Nc1sc2c(c1C(=O)Nc1cccc(Cl)c1)CCCC2,.,.,-15%,-38,5%[46.1 µM]
Cc1ccc(-c2nc(CS(=O)(=O)CC(=O)NCCCN(Cc3ccccc3)C(C)C)c(C)o2)cc1,.,10µM*,-24%,62,.
CCN(CC)CCn1nc2c3c(cccc3c1=O)-c1ccccc1-2,.,10µM*,?,-99*,.
COc1ccc(NC(=O)c2cc(-c3ccco3)on2)cc1OC,14%[46.1 µM],11µM*,-2%,-3,17%
COc1ccc(-c2coc3c(C(=O)Nc4cc(OC)c(OC)c(OC)c4)cccc23)c(C)c1,.,.,?,-65*,.
CCOC(=O)CCN1C(=O)[C@@H]2[C@H]3[C@H](O)[C@H](O)CC(=NNC(=O)OCc4ccccc4)[C@@H]3CC[C@H]2C1=O,29%[14.2 µM],.,.,.,-34%[14.3 µM]
O=C(N/N=C/C(Br)=C\c1ccccc1)c1ccc2nc[nH]c2c1,?,?,8%,-76*,-23%
Cc1cc(C)cc(OCC(O)CN2CCN(C(=O)c3ccco3)CC2)c1 (centres undefined),1%[46.1 µM],6%,-4%,-37,0%[46.1 µM]
Cc1nc(N)sc1-c1csc(Nc2ccccn2)n1,?,-24%,-25%,9,?
Cc1ccc(N(C)S(=O)(=O)c2cccc(C(=O)N(C)Cc3cnn(-c4ccccc4)c3)c2)cc1,?,?,?,-67*,?

# Source: PubChem (National Center for Advancing Translational Sciences (NCATS))
